Screens as filed in PubChem BioAssay.
The list is not random: actives were taken first. Their share in the collection is about 11%.
USP28 inh – human USP28 deubiquitinase inhibition | Q96RU2 | purified USP28, Ub-rhodamine cleavage fluorescence, 30 min | inhibition, % at 25 µM | actives 3% (n = 47,000) | AID 1645857
USP30 block – inhibitors of human USP30 deubiquitinase. Q70CQ3. purified USP30, Ub-rhodamine cleavage fluorescence. inhibition, % at 25 µM. actives 5.3% (n = 47,000). AID 1645860
Target sequence (Q70CQ3 whole entry, looked up): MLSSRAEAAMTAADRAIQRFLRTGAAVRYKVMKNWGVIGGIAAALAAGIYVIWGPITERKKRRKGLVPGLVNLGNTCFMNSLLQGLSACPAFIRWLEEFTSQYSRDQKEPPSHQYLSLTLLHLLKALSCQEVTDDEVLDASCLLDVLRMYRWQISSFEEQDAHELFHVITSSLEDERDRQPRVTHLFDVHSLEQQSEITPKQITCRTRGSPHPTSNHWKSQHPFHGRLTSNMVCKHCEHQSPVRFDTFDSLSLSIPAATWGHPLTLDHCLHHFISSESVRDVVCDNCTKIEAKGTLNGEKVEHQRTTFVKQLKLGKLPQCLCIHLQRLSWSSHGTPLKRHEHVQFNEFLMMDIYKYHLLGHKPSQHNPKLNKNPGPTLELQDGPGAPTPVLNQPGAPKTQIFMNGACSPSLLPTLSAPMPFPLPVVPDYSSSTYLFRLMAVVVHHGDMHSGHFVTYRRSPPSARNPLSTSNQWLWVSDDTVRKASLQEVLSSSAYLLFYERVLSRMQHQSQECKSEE
USP17 inh – human USP17-like deubiquitinase inhibition | purified USP17, Ub-rhodamine cleavage fluorescence, 3 h | A8MUK1 | inhibition, % at 50 µM | actives 6.5% (n = 47,000) | AID 1645855
OTUD3 block – inhibitors of human OTUD3 deubiquitinase. Q5T2D3. actives 0.7% (n = 47,000). inhibition, % at 25 µM. purified OTUD3, Ub-rhodamine fluorescence, 2 h
* marks the source's active call; other numbers are inactive results; i = inactive; . = no result given. Cut-off read from the data, not from the text of the source: active = inhibition above about 30%; inactive = the rest.

SMILES	USP28 inh	USP30 block	USP17 inh	OTUD3 block
COc1ccccc1NC(=O)c1ccc(S(=O)(=O)N(C)Cc2ccccc2)cc1	24	34*	18	17
Cc1nc(-c2ccc(-c3noc(-c4cnccn4)n3)cc2)cs1	-17	-52	-19	-19
O=C(O)c1c(CNCc2cccnc2)c2ccccc2n1Cc1ccc(F)cc1Cl	-2	-7	9	-11
O=C(NCCn1ccc2ccccc21)c1cc2ccccc2oc1=O	-7	14	68*	-4
Clc1cccc(-c2noc3ncnc(NCc4ccco4)c23)c1	24	37*	18	21
CCCN1CCN(C(=O)Cn2c(=O)n(-c3ccc(C)cc3)c3ncccc32)CC1	-13	-48	-13	-7
CCN(Cc1ccccc1)C(=O)c1ccc(CS(=O)c2ccccc2C)o1 (stereo not drawn)	10	5	7	0
O=C(Cc1ccc(Cl)cc1)N1CCN(S(=O)(=O)c2ccc3c(c2)OCCCO3)CC1	-12	18	12	7
CC(=O)c1cccc(NC(=O)c2ccc(S(=O)(=O)N(C)Cc3ccccc3)cc2)c1	0	11	44*	-2
COc1ccc(-n2nc(C(=O)Nc3ccc(C(C)=O)cc3)cc2-c2cccnc2)cc1	5	13	11	1
C=C1CCC2[C@](C)(CCC[C@]2(C)C(=O)OC)[C@H]1CCc1ccoc1CNCCO (stereo partly drawn)	0	-6	9	-1
COc1ccc(C)cc1S(=O)(=O)NCC(c1ccc2c(c1)CCCN2C)N1CCCC1 (stereo not drawn)	-106	-404	-105	-77
CN(C)c1ccc(C(=O)Nc2ccc(S(=O)(=O)N3CCCC3)cc2)cc1	42*	-28	-8	0
CC(=O)Nc1ccc(CN2CCN(c3cnn4c(C5CC5)nnc4c3)CC2)cc1	10	33*	10	6
O=S1(=O)c2ccccc2O[C@H]2CCN(c3ncccn3)CC[C@@H]2N1CC1CC1	-7	-4	-6	-2
O=C(COc1nc2ccccc2nc1N1CCOCC1)Nc1ccc2c(c1)OCO2	-29	-92	11	-32
COc1ccc(OC)c(N(C(=O)CCCC(=O)Nc2ccccn2)C(C(=O)NC2CCCCC2)c2ccc(F)cc2)c1 (stereo not drawn)	-4	9	35*	-3
O=C(c1ccc(Cl)cc1)N1CC[C@@H]2CN(Cc3ccncc3)S(=O)(=O)[C@@H]2CC1	0	0	2	9
O=C(Nc1ccc(F)cc1F)NC1Cc2ccccc2C1	27	66*	11	-1
COc1ccccc1C1CCN(Cc2c(C)[nH]c3ccccc23)CC1	16	31*	0	6
Cc1ccccc1[C@H]1C[C@@H](O)[C@@H](O)[C@@H]1NC(=O)COc1ccccc1	15	39*	21	15
CCCCNC(=O)c1cc2cc(OC)ccc2[nH]1	-2	-5	21	-2
c1cc2c(cc1-c1nnc(C3(c4ccc5c(c4)OCO5)CCOCC3)o1)OCCO2	1	33*	-5	3
COc1ccc(C(=O)N(c2ccc(F)cc2)c2nc3ccccc3s2)cc1OC	4	48*	4	14
c1ccc2c(-c3nc(C4CC4)no3)nnc(NC3CCCC3)c2c1	36*	39*	13	22
SMILES	USP28 inh	USP30 block	USP17 inh	OTUD3 block
CCC(C)Nc1cc(C(C)C)nc2nc(-c3cccnc3)nn12 (stereo not drawn)	-6	3	0	0
O=C(Nc1cccc(-c2ccc(N3CCCC3)nn2)c1)c1c(F)cccc1F	22	2	31*	12
O=C(Nc1ccc(N2CCCCC2)cc1)C1CCN(S(=O)(=O)c2ccc3c(c2)OCCCO3)CC1	-16	-44	5	-12
O=C(Nc1ccc(CN2CCOCC2)cc1)c1cccc(Br)c1	38*	5	-4	-4
O=C(CSc1nc2ccccc2n1S(=O)(=O)c1ccc(Br)cc1)NCCc1ccccc1	16	-96	-30	4
CCCCCCCCCC(CCCCCCCCCC(=O)O)O[C@H]1O[C@@H](COC(C)=O)[C@H](O)[C@@H](O)[C@H]1OC(=O)CC(=O)O (stereo partly drawn)	41*	53*	42*	22
CCn1c(=O)c2sc(N3CCCC3)nc2n(CC(=O)Nc2ccccc2Cl)c1=O	-56	-136	-67	-21
Cc1ccc(-n2nnc(C(=O)Nc3ccccc3)c2C)cc1	6	16	49*	15
Cc1ccc(C(=O)N2CCN(C(=O)c3cc4ccccc4[nH]3)CC2)cc1	15	26	37*	14
COc1c2nc3ccccc3oc-2cc(=O)c1OC	7	-13	71*	1
CCOc1ccccc1NC(=O)Cn1c(=O)n(CCCC(=O)NCc2ccc(C)cc2)c(=O)c2sccc21	36*	37*	83*	13
OC1CCN(c2cc(-c3ccccc3)nc(-c3ccccn3)n2)CC1	-2	2	-5	0
COc1ccc(-c2cc(C(F)F)n3ncc(C(=O)NCCCN4CCCC4=O)c3n2)cc1	1	18	11	10
COc1ccc(-c2cnn3c2NC(=O)CC3C(=O)Nc2ccc3c(c2)OCO3)cc1 (stereo not drawn)	-6	10	2	-6
COc1ccc(-n2ccnc(SCc3ccc(Cl)cc3)c2=O)cc1	36*	15	33*	-1
Cc1ccc(NC(=O)CSc2cc(N3CCCCC3)ncn2)cc1F	25	31*	0	7
CCOC(=O)c1c(C)oc2ncnc(N(CCO)c3ccccc3)c12	-11	-39	-11	-9
Cc1ccc(CN[C@H]2CS(=O)(=O)C[C@@H]2S(=O)(=O)c2ccc(C)cc2)cc1	-4	-6	7	-5
CCc1nc(SCC(=O)Nc2ccc(Cl)cc2Cl)c2oc3ccccc3c2n1	1	-45	3	3
Cc1cc(C)cc(NC(=O)N2CCC(c3nnc(-c4ccccc4)o3)CC2)c1	14	35*	14	14
COc1cccc(-c2cc(CNC(=O)COc3ccc(F)cc3)no2)c1	12	35*	3	2
CC(NC(=O)c1ccccc1)C(=O)N1CCc2cc(-c3ccno3)ccc21 (stereo not drawn)	-36	-246	-28	-50
COc1ccc(N2CCn3c(SCC(=O)Nc4ccccc4)nnc32)cc1	5	43*	26	2
O=C(Nc1nc2ccccc2s1)c1cc2ccc3cccnc3c2[nH]1	.	.	58*	0
CCOc1ccccc1NC(=O)Nc1cccn2ncnc12	7	19	0	5
CC1=C(C(=O)Nc2ccccc2C)C(c2cccc(OCc3ccccc3)c2)n2ncnc2N1 (stereo not drawn)	13	21	2	19
O=C(CCn1cnc2cc(-c3noc(-c4ccncc4)n3)ccc21)N1CCCCC1	0	27	6	10
CC(C)C(=O)Nc1nc2ccc(CCC(=O)Nc3ccc(F)cc3F)cc2s1	4	33*	12	0
O=C(NCc1ccc(Br)cc1)c1ccc(-c2cccnc2)nc1	30	55*	30	0
O=C1CC(C(=O)Nc2ccccc2)c2c(nc(N3CCc4ccccc4C3)[nH]c2=O)N1 (stereo not drawn)	-228	i	-160	-164
